# Data from PubChem BioAssay (NCI).
# Values joined by “and” are separate entries in the source; they are usually repeats but may differ in a detail not shown here. Equal entries are not always repeated. Compounds without any hit were thinned out: in the full panel of roughly 83,000, 20% have a hit.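 Results are percent growth after 48 hours of single-concentration exposure. 100 means growth as in untreated cells, lower positive values show inhibition; negative values down to -100 show cell death.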 Active and inactive are the calls of the source.
# System: SNB-75 CNS
# Assay: NCI-60 one-dose screen, 48 h (100 = growth as untreated, 0 = no growth, -100 = all killed)
# Details: 1 µM
# Experimental: Growth inhibition of the SNB-75 human tumor cell line is measured as a screen for anti-cancer activity. Cells are grown in 96 well plates and exposed to the test compound for 48 hours. Compounds are tested at a single concentration, which is 10^-5 M for most compounds. The reported endpoint is percent growth (GI% or GIPRCNT), where numbers from 0 - 100% represent growth inhibition, and numbers from -100% - 0 represent cell death. For example, a value of 40 represents 60% growth inhibition. A value of 0 means no net growth occurred over the course of the experiment. A value of -40 indicates 40% of cells at the beginning of the experiment died by the end of the experiment. A value of -100 means all cells are dead at the end of the experiment.
# NCI-60 Human Tumor Cell Lines Screen was performed using the standard one-dose NCI protocol, which is described in more detail at https://dtp.cancer.gov/discovery_development/nci-60/default.htm.
# Compounds with GIPRCNT values below 10 were considered active. Activity score was based on GIPRCNT using the following formula: […]
# Score is 0 for GIPRCNT values of 100 or above, 50 for GIPRCNT values of 0, and 100 for GIPRCNT values of -100.
row,SMILES,growth
1,CNC(=O)c1cc(Oc2ccc(CC(=O)Nc3cc(C(C)(C)C)nn3C)cc2)ccn1,51.3% (inactive)

# Same assay, conditions: 10 µM
row,SMILES,growth
1,CNC(=O)c1cc(Oc2ccc(CC(=O)Nc3cc(C(C)(C)C)nn3C)cc2)ccn1,68% (inactive)
2,Cc1[nH]c(-c2nc3ccccc3[nH]2)c(C)c1C(=O)NC(C)C1CCCCC1 (stereo not given),79.6% (inactive)
3,COc1ccc(Cl)cc1C(=O)NCCc1ccc(S(=O)(=O)NC(=O)NC2CCCCC2)cc1,104% (inactive) and 94% (inactive)

# Same assay, conditions: 10 µM unless noted
row,SMILES,growth
1,CCC(=O)C(CC)c1cccc(OC)c1 (stereo not given),76.7% (inactive)
2,CCNC(=O)Nc1ccc(-c2nc3c(c(N4CCOC[C@@H]4C)n2)CCN(C2COC2)C3)cc1,22.9% (inactive) and -33.2% (active)
3,Cn1cnc([N+](=O)[O-])c1Sc1ncnc2nc[nH]c12,39.2% (inactive) and 58% (inactive)
4,O=C(Nc1ccc(Br)cc1)c1cc(Br)ccc1O,-10.1% (active) and 49.2% (inactive)
5,O=C(Nc1ccc([N+](=O)[O-])cc1Cl)c1cc(Cl)ccc1O,-35.7% (active) and -48.7% (active)
6,N#C/C(=C/c1c(O)ccc2ccccc12)C(N)=O,87.4% (inactive)
7,CN(C)c1ccc(C(Cc2ccc3ccccc3n2)Cc2ccc3ccccc3n2)cc1,110% (inactive) and 88.5% (inactive)
8,CC(=O)Oc1cc(C(=O)O)cc(OC(C)=O)c1OC(C)=O,88.1% (inactive) and 90.2% (inactive)
9,O[C@H](c1cc(C(F)(F)F)nc2c(C(F)(F)F)cccc12)[C@@H]1CCCCN1,29.7% (inactive) and 46.3% (inactive)
10,O=[N+]([O-])c1ccccc1N(S(=O)(=O)c1ccccc1)S(=O)(=O)c1ccccc1,96.2% (inactive)
11,CCOC(=O)c1sc(N)nc1-c1ccccc1,94.7% (inactive)
12,CCOc1ccc(Nc2c3ccccc3nc3ccccc23)cc1,77.1% (inactive) and 38.2% (inactive) and 21.5% (inactive)
13,CC(=O)Nc1cccc2c1CCCC2,85.4% (inactive) and 101% (inactive)
14,NCCSC(C[N+](=O)[O-])c1ccccc1Cl (stereo not given),105% (inactive)
15,CCOc1ccc2c(S(=O)(=O)O)cccc2c1[N+](=O)[O-],85.7% (inactive) and 93.8% (inactive)
16,Oc1ccccc1/C=N\NC(=S)N/N=C/c1ccccc1O,77% (inactive) and 90.1% (inactive)
17,CCN(CC)CCCC(CNc1ccnc2cc(Cl)ccc12)c1ccc(Cl)cc1 (stereo not given),-76.2% (active) and -39.9% (active)

row,SMILES,growth
1,Clc1nc(Oc2ccccc2)nc(-c2cn(-c3ccccc3)c3ccccc23)n1,105% (inactive)
2,C#CCN(C)Cc1ccccc1,106% (inactive) and 115% (inactive)
3,COc1ccc(/C(C#N)=C/c2ccccn2)cc1,99.2% (inactive) and 105% (inactive)
4,CCN(CC)CCCC(C)Nc1cnc(C(=O)Nc2cc(F)cc3cccnc23)cn1 (stereo not given),65.7% (inactive) and -54.3% (active)
5,O=C(Oc1cccc(OC(=O)c2ccccc2)c1)c1ccccc1,97.1% (inactive) and 79.6% (inactive)
6,O=[N+]([O-])c1ccc(/C=N\NC(=S)Nc2ccc(F)cc2)cc1,92.5% (inactive) and 97.9% (inactive)
7,O=C(CN1CCOCC1)N1CCOCC1,106% (inactive) and 104% (inactive)
8,COc1ccc2ccccc2c1/C=N/N1CCCCC1,87.6% (inactive)
9,Cc1cc(=O)[nH]c(O)c1C#N,72.5% (inactive) and 96.7% (inactive)
10,CC(=O)c1ccccc1O,107% (inactive) and 93% (inactive) and 97.7% (inactive)
11,COc1cc2c(Nc3ccc(Cl)c(Cl)c3F)ncnc2cc1OCC1C[C@@H]2CN(C)C[C@@H]2C1 (stereo not given in full),-96% (active) and -40.9% (active)
12,CCN(CC)CCNc1cc(-c2cccc(OC(F)(F)F)c2)nc2ccc(N3CCCC3)cc12,86.4% (inactive) and 51.9% (inactive)
13,O=[N+]([O-])c1ccc2nc3c4ccccc4c4ccccc4c3nc2c1,74.4% (inactive)
14,COc1ccc(Cn2c(NCCN=C(N)N)nc(=O)n(Cc3ccc(F)cc3)c2=O)cc1,55.1% (inactive) and 22.7% (inactive)
15,O=C1CCN(Cc2ccccc2)C(=S)N1,125% (inactive) and 83.2% (inactive)
16,CC1=C(/C=C/C(C)=C/C=C/C(C)=C/C=N/NC(=S)NC(=S)N/N=C/C=C(C)/C=C/C=C(C)/C=C/C2=C(C)CCCC2(C)C)C(C)(C)CCC1,-4.78% (active) and -40% (active)

# Same assay, conditions: 30 µM
row,SMILES,growth
1,CNC(=O)c1cc(Oc2ccc(CC(=O)Nc3cc(C(C)(C)C)nn3C)cc2)ccn1,77.9% (inactive)

# Same assay, conditions: 100 µM
row,SMILES,growth
1,Cc1[nH]c(-c2nc3ccccc3[nH]2)c(C)c1C(=O)NC(C)C1CCCCC1 (stereo not given),-98.9% (active)
2,COc1ccc(Cl)cc1C(=O)NCCc1ccc(S(=O)(=O)NC(=O)NC2CCCCC2)cc1,67.4% (inactive)
